16 molecules from PubChem BioAssay (NCI) can be followed below.

A short description of test [1]: NCI Yeast Anticancer Drug Screen. Data for the rad50 strain (AID 155).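 Further: 0% = growth of vehicle-only cultures of the same strain.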 As to conditions: S. cerevisiae rad50 strain growth inhibition; at 50.0 µM; active compounds read high. In short, it runs like this: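 Relative growth inhibition (compound vs vehicle) was measured in yeast with a defined repair-gene alteration.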
Test [2] can be described thus: NCI Yeast Anticancer Drug Screen. Data for the mec2-1 strain (AID 157). The conditions noted are these: S. cerevisiae mec2-1 strain, at 50.0 µM, active compounds read high. In short, it runs like this: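 Mutant yeast (mec2-1) grown with compound; growth inhibition relative to vehicle control reported.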
The nature of test [3]: NCI Yeast Anticancer Drug Screen. Data for the sgs1 mgt1 strain (AID 161).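 Further: 0% = growth of cultures given vehicle only.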 The conditions noted are these: S. cerevisiae sgs1 mgt1 strain, at 50.0 µM, active compounds read high. In short, it runs like this:
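Compounds are added to genetically altered yeast, and growth is compared with cultures given vehicle alone to give percent inhibition.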

Test [4] is described as follows: NCI Yeast Anticancer Drug Screen. Data for the cln2 rad14 strain (AID 165).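 Further: 0% = growth equal to vehicle treated cultures.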 As to conditions: S. cerevisiae cln2 rad14 strain, at 50.0 µM, active compounds read high. Put shortly: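 Readout is yeast growth inhibition versus vehicle-treated controls, using a strain with cln2 and rad14 alterations exposed to compound.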
Test [5] in a line: NCI Yeast Anticancer Drug Screen. Data for the bub3 strain (AID 167). As to conditions: S. cerevisiae bub3 mutant strain, at 50.0 µM, active compounds read high. In short, it runs like this:
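Screening used yeast with an engineered genetic alteration affecting cell cycle control. Compound-exposed cultures were compared with vehicle cultures, and reduced growth was taken as inhibition.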

Test [6] in a line: NCI Yeast Anticancer Drug Screen. Data for the mlh1 rad18 strain (AID 175). As to conditions: S. cerevisiae mlh1 rad18 strain growth inhibition; at 50.0 µM; active compounds read high. In short, it runs like this:
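Genetically defined yeast (DNA repair-deficient) exposed to compounds; growth inhibition determined relative to vehicle.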

The structures appear in SMILES notation. “And” between values parts separate entries of the source, which are not always exact repeats. Equal values may be shown once. This is part of a sample that, as a whole, favours compounds with a hit. Of some 79,000 tested, about 15% had one in any assay. Values without a mark were called inactive. The source made the active and inactive calls. No stated cut-off is given here; in the data, active means growth inhibition above about 70%; inactive means the rest.

For `Cc1cccc(OCC2=NCCN2)c1C`, the growth inhibition in test [1] was 2.95%; in test [2], -4.4%; in test [3], -8.45%; in test [4], -57.1%; in test [5], -4.55%; in test [6], -25.6%.
In the case of `O=C(O)C(F)(F)C(F)(Cl)C(F)(F)C(F)(Cl)C(F)(F)C(F)(Cl)C(F)(F)Cl` (stereo unspecified) (tested in a mixture with another compound), the growth inhibition is 8.45% and 43.4% in test [1]; 28.8% and 18.4% in test [2]; 37.4% and 41.1% in test [3]; 9.7% and 27.6% in test [4]; -2.15% and -2% in test [5]; 35.5% and 30.5% in test [6].
Turning to `N#Cc1ccccc1Cl`, the growth inhibition is 8.05% in test [1]; -8.4% in test [2]; 5.45% in test [3]; 20.7% in test [4]; 24.2% in test [5]; 40% in test [6].
As to `COC(=O)c1ccc(C=C(C#N)C#N)cc1`, the growth inhibition in test [1] is -5.75%; in test [2] it was -2.6%; in test [3] it was -27.9%; in test [4], 30.6%; in test [5] it was 2.45%; in test [6] it was -21%.
For `Cc1cnc2ncn(Cc3c[nH]c(=O)[nH]c3=O)c(=O)c2c1`, the growth inhibition in test [1] was -0.45%; in test [2], 5.55%; in test [3] it was -8%; in test [4], 14.2%; in test [5], -18.4%; in test [6], -11.5%.
As for `NC(CNC(=O)CBr)C(=O)O` (stereo unspecified), the growth inhibition in test [1] is 6.9%; in test [2] it was 18.1%; in test [3], -3.25%; in test [4] it was 8.9%; in test [5], -4.1%; in test [6], -35.2%.
Turning to `CSCC(NP1(=O)SC(NN=C(C)C)=NC1(C)C)C(=O)O` (stereo unspecified), the growth inhibition is 4.85% in test [1]; -3.7% in test [2]; -26.5% in test [3]; 20.3% in test [4]; 17.6% in test [5]; -3.45% in test [6].
Regarding `COC1CC(OC2OC(CO)C(O)C(O)C2O)/C(=C\C#N)C(O)C1OC` (stereo unspecified), the growth inhibition in test [1] is 1.95%; in test [2], -3.05%; in test [3] it was 1.8%; in test [4] it was 9.25%; in test [5] it was 2.35%; in test [6], -58.2%.
As to `O=C(O)/C=C\c1c[nH]c2ccccc12` (tested in a mixture with another compound), the growth inhibition was -3.3% in test [1]; -7.35% in test [2]; -13.4% in test [3]; 0.95% in test [4]; -10.8% in test [5]; -12.2% in test [6].
As to `N#CC1C(=O)c2ccccc2C1=O`, the growth inhibition in test [1] is -1.4%; in test [2] it was 4.15%; in test [3] it was 1.6%; in test [4], -3.35%; in test [5] it was 12.8%; in test [6], -1.85%.
As to `NC(=O)C(Cl)(Cl)Cl`, the growth inhibition in test [1] is -6.6%; in test [2], 9.25%; in test [3] it was 6.1%; in test [4], 4.95%; in test [5] it was -5.65%; in test [6], 12.4%.
Consider `CC(=O)Nc1ncc2ccccc2c1-c1ccc(NC(=O)CCN(CCCl)CCCl)cc1`, for which the growth inhibition in test [1] was 84.5% (active); in test [2], -0.45%; in test [3] it was 12.2%; in test [4], -30.1%; in test [5], 17.6%; in test [6], -9.2%.
For `NC(=O)C(CCN1CCCCC1)(c1ccccc1)c1ccccc1`, the growth inhibition in test [1] was -9.6%; in test [2], -14.9%; in test [3], 5.65%; in test [4], -35.4%; in test [5] it was -8.8%; in test [6], -8.25%.
On to `Nc1ccc(Cl)c(C(F)(F)F)c1`, for which the growth inhibition in test [1] was 0.85%; in test [2], -16.6%; in test [3], -12.1%; in test [4] it was -18.4%; in test [5] it was -1%; in test [6], 2.6%.
Turning to `[C-]#[O+].[C-]#[O+].[Ni].c1ccc([PH+](CC[PH+](c2ccccc2)c2ccccc2)CC[PH+](c2ccccc2)c2ccccc2)cc1`, the growth inhibition in test [1] was -23.4%; in test [2], 0.4%; in test [3] it was -22.4%; in test [4], 3.75%; in test [5] it was 7.6%; in test [6] it was -10.2%.
`O=C(c1ccccc1)C1C(C(=O)c2ccccc2)N1Cc1ccccc1` (stereo unspecified): the growth inhibition is 5% and 21.4% in test [1]; 9.9% and 4.5% in test [2]; 3.8% and -9.95% in test [3]; 2.8% and -1.2% in test [4]; 27.2% and 9% in test [5]; -7.8% and 6.65% in test [6].
